Measurements published in PubChem BioAssay AID489008 (National Center for Advancing Translational Sciences (NCATS), 2010).
Records with an inconclusive call do not appear. Activity calls are given as the source filed them. Calls follow the shape of the dose curve; as a rule, active = well fitted inhibition curve with a large enough effect; inconclusive = small, poorly fitted or top-dose-only effect; inactive = flat fitted curve, though single readings scatter.

Biological target: Ferritin light chain (Equus caballus) (UniProt P02791)
Test: Confirmation Assay for Identification of Novel General Anesthetics; also: nearly all actives have a fitted effect of over 40% in size
Conditions: apoferritin 1-aminoanthracene fluorescence displacement
Procedure, shortened: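 Horse apoferritin (10 uM) pre-loaded with 1-AMA (50% saturated, PBS) exposed to compounds 10 min at room temperature; loss of 1-AMA fluorescence (380/535 nm) scaled between free and bound ligand, curves fitted with Hill equation.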
Potency is read from the fitted curve at half-maximal effect.

Sequence of Ferritin light chain (Equus caballus) (P02791 2-175 limits assumed): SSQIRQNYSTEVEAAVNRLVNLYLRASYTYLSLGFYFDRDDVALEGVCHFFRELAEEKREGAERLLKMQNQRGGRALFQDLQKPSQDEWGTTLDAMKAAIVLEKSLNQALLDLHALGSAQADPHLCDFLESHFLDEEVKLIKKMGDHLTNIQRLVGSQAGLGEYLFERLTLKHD

Potency, active:
Nc1ccc(CSc2ccc(Cl)cc2)cc1 15.8 µM
COc1ccccc1CC(=O)NC12CC3CC(CC(C3)C1)C2 12.6 µM
CCCCSC(=O)Nc1ccccc1 7.08 µM
COc1ccccc1C1SCCN1S(C)(=O)=O (stereo not drawn) 20 µM
O=c1c2c3c(sc2ncn1-n1cccc1)CCCCC3 10 µM
Nc1nc(SCC(=O)C23CC4CC(CC(C4)C2)C3)n[nH]1 7.08 µM
Nc1nc(Cl)cc(NCCc2ccc(O)cc2)n1 14.1 µM
CCN(CC)C(=S)SCC(=O)c1ccccc1 28.2 µM
O=C(CSc1ccc(F)cc1)NC12CC3CC(CC(C3)C1)C2 15.8 µM
CCN1C(=O)N(c2cccc3ccccc23)C(C)=CC1(C)C 14.1 µM
O=C1CCCCCCC1Sc1ccccc1[N+](=O)[O-] (stereo not drawn) 7.94 µM
Cc1ccc(Cl)cc1NC(=O)C1COc2ccccc2O1 (stereo not drawn) 20 µM
CC1(C)CC(=O)N(Cc2ccccc2)C(=O)C1 8.91 µM
CC(=O)c1cccc(NC(=O)CN2C(=O)NC3(CCCCCCC3)C2=O)c1 14.1 µM
O=C(NC1=NCCS1)C12CC3CC(CC(C3)C1)C2 15.8 µM
CCc1ccc(NC(=S)N2CCCCCCC2)cc1 14.1 µM
O=C1c2ccsc2SCCN1Cc1ccc(Cl)cc1Cl 15.8 µM
Cc1csc(OCC(=O)Nc2ccc(C)c(C)c2)n1 17.8 µM
CCc1c(O)nc(SC2CC(=O)N(c3ccccc3)C2=O)[nH]c1=O (stereo not drawn) 31.6 µM
O=c1[nH]cnc2sc3c(c12)CCCCC3 15.8 µM
CCN(CC)c1cccc(OC2=NS(=O)(=O)c3ccccc32)c1 17.8 µM
O=C(Nc1ccc(Cl)c(Cl)c1)OCc1cncs1 28.2 µM
Nc1nc(-c2cc(Cl)cc(Cl)c2OC(F)F)cs1 8.91 µM
O=C(OCC(=O)C12CC3CC(CC(C3)C1)C2)c1cccnc1 22.4 µM
COc1ccccc1OCC(=O)N1CCCCCCC1 12.6 µM
O=S(=O)(Nc1ccc2c(c1)CCC2)c1cccs1 17.8 µM
O=C(CSc1ccccn1)N1CCc2ccccc21 8.91 µM
O=C1c2ccsc2SCCN1Cc1cccc(Cl)c1 15.8 µM
Cc1cccc(OCCC(=O)OCC(=O)N2CCc3ccccc32)c1 10 µM
NCCOc1ccc(C2CCCCC2)cc1 7.94 µM
O=C(COC(=O)CC1CC2CCC1C2)Nc1ccc(F)cc1 (stereo not drawn) 20 µM
Cc1cc(C)cc(C(=O)N2CCCCCC2)c1 20 µM
O=C(COc1ccccc1)N1CCCCCCC1 12.6 µM
Cc1ccc(O)c(NC(=O)CCC2CCCCC2)c1 7.94 µM
Cc1cc(NS(=O)(=O)N(C)C)ccc1C(C)C 20 µM
Cc1ccc(SCC(=O)N2N=CCC2c2ccccc2)cc1 (stereo not drawn) 15.8 µM
Fc1ccccc1CNc1cc(Cl)cc(Cl)c1 14.1 µM
CC(C)CCNC(=O)CN1N=C(c2ccc(Cl)cc2)CCC1=O 5.19 µM
